Source: PubChem (National Center for Advancing Translational Sciences (NCATS))
MCF10A rerep = induces DNA re-replication in MCF 10a normal breast cells; AID 624296; MCF 10A DNA re-replication, Hoechst nuclear intensity, 48 h; 2.9% of 350,000 active; Potency, µM (doses to about 46.1 µM), for inactives: top-dose activity, positive = re-replication, most hits filed as activators; also: % of control where 0% means no effect; nearly all actives have a fitted effect of over 50% in size
KB-V1 MDR tox = KB-V1 MDR subline cytotoxicity; Potency, µM (titrated, usually from 46.1 µM), usual class: cytotoxic; KB-V1 MDR cells viability, CellTiter-Glo, 72 h; 3.4% of 400,000 active; also: % is scaled to controls: 0 for no effect and ±100 for the full control effect; nearly all actives have a fitted effect of over 60% in size
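KB-V1 MDR subline cells in DMEM (phenol-red free, 10% FBS) exposed to compounds in qHTS concentration series for 72 h at 37 degrees C. Viability read by CellTiter-Glo luminescence; concentration-effect curves fitted after normalization and correction.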
HT1080-NT tox = kills 2HG-producing HT-1080-NT fibrosarcoma cells | AID 686970 | HT-1080-NT fibrosarcoma viability, CellTiter-Glo ATP luminescence, 48 h | Potency, µM (titrated, usually from 46.1 µM), for the others: at the top dose activity, negative = less viability, usual class: cytotoxic | 1.6% of 360,000 active;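 also: NT is the 2HG producing partner of a matched IDH1 knockdown line; 0% = DMSO-treated cells and -100% = media-only wells without cells; nearly all actives have a fitted effect of over 55% in size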
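HT-1080-NT; 750 cells/well; 5% FBS RPMI; 48 h compound, 37 degrees C; CellTiter-Glo luminescence; curve fitting and curve-class assignment.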
SW480 rerep = induces DNA re-replication in SW480 colon adenocarcinoma cells | AID 624297 | 1.8% of 340,000 active | SW480 DNA re-replication, Hoechst DNA content imaging, 48 h | Potency, µM (titrated, usually from 46.1 µM), without a hit: at the top dose re-replication activation, most hits filed as activators; also: % of control where 0% means no effect; nearly all actives have a fitted effect of over 55% in size
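250 cells/well; 23 nL cpd via pin tool; 48 hr, 37 C, 5% CO2; Hoechst 40 min; imager read of total nuclear intensity, ex 405/em 500-530 nm.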
HT1080 IDH1KD tx = kills HT-1080 cells with IDH1 knockdown. HT-1080 IDH1 knockdown viability, ATP luminescence, 48 h. Potency, µM (top dose mostly 46.1 µM), for the others: top-dose activity, negative = toxicity, actives largely listed as cytotoxic. 2% of 360,000 active;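 also: 0% = DMSO wells and -100% = cell-free medium wells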
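In this qHTS, HT-1080 cells depleted of IDH1 are exposed for 48 h at 37 °C to compound titrations. Toxicity is scored from CellTiter-Glo luminescence, with DMSO as full viability and medium alone as none.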
KB-3-1 cytotox = kills parental KB-3-1 adenocarcinoma cells | Potency, µM (doses to about 46.1 µM), hits mostly cytotoxic | AID 1347075 | KB-3-1 viability, CellTiter-Glo ATP luminescence, 72 h | 1.4% of 400,000 active; also: % is scaled to controls: 0 for no effect and ±100 for the full control effect; nearly all actives have a fitted effect of over 60% in size
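Cytotoxicity in the drug-sensitive parental line KB-3-1 was scored as loss of CellTiter-Glo luminescence following 72 h incubation with compound. Values come from curve fitting of normalized concentration-response data.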
Starred values were filed as active, the others as inactive; i = inactive; ? = inconclusive; nt = not tested or not shown. This is a sample that favours compounds with a hit; in the whole collection about 7.9% have one here. Calls follow the shape of the dose curve; as a rule, active = well fitted curve in the direction sought with a large enough effect; inconclusive = small, poorly fitted or top-dose-only effect, or another doubt; inactive = no such curve, though single readings can be large; an effect the other way counts as inactive or inconclusive. Potency is read from the fitted curve at half-maximal effect.

SMILES	MCF10A rerep	KB-V1 MDR tox	HT1080-NT tox	SW480 rerep	HT1080 IDH1KD tx	KB-3-1 cytotox
CCc1ccc(-n2c(=O)c3c4c(sc3n(CC(=O)c3ccc(Cl)cc3)c2=O)CCC4)cc1	nt	i	nt	nt	nt	i
Cc1ccc(NC(=O)C(=O)NCCN2CCN(Cc3ccc([N+](=O)[O-])cc3)CC2)cc1	-6%	2.9µM*	0%	?	3%	i
CCOC(=O)c1c(NC(=O)c2cc3n(n2)C(C(F)(F)F)CC(c2ccccc2)N3)sc(C)c1C (centres undefined)	22%	i	0%	16µM*	-2%	i
Cc1nc2ccccn2c1C(=O)N/N=C/c1cc(C)n(-c2ccc(Br)cc2)c1C	?	?	-15%	15%	-22%	21µM*
Cc1cc(C)n2nc(SCc3nnc(SCCCCl)o3)nc2n1	?	?	-3%	-1%	23%	i
CC(C)NC(=S)N/N=C1\CCCc2ccccc21	23%	i	-8%	?	-4%	i
CC1(N2CCCCC2)C(=O)c2ccccc2C1=O	?	i	-16%	-13%	-10%	i
O=C(Cc1ccccc1)Nc1c(C(=O)N2CCN(c3ccc(F)cc3)CC2)oc2ccccc12	nt	12µM*	nt	nt	nt	i
Cc1cc(C(F)F)n2nc(C(=O)Nc3ccc(F)c(Cl)c3)nc2n1	nt	i	nt	nt	nt	i
Cc1ccccc1-c1nnn(CC(=O)Nc2sc3c(c2C#N)CCC(C(C)(C)C)C3)n1 (centres undefined)	nt	i	nt	nt	nt	i
N#Cc1c(-c2ccccc2)cc(-c2ccccc2)nc1SCC(O)CS(=O)(=O)Cc1ccccc1 (centres undefined)	nt	i	nt	nt	nt	i
O=C(Nc1cccnc1)c1cc2c(ccc3ccccc32)o1	12%	13µM*	-8%	-4%	0%	?
Cc1cc(-c2ccc(N=Nc3ccc4c(S(=O)(=O)O)cc(S(=O)(=O)O)c(N)c4c3O)c(C)c2)ccc1N=Nc1ccc2c(S(=O)(=O)O)cc(S(=O)(=O)O)c(N)c2c1O	-7%	nt	nt	-2%	nt	nt
COc1cccc(CNC(=O)CN2C(=O)COc3ccc(S(=O)(=O)Nc4ccccc4)cc32)c1	nt	i	nt	nt	nt	i
CC(C)Cn1c(=O)c2c(nc3n2CCCN3CCc2ccccc2)n(C)c1=O	11%	10µM*	-3%	1%	-22%	i
Cc1ccc(Sc2ncccc2COC(=O)Nc2c(C)cccc2C)cc1	?	i	?	?	?	26µM*
CC(C)(C)C(C(=O)NC1CCCC1)N1CCN(c2ncccc2C#N)CC1 (centres undefined)	nt	i	0%	nt	5%	i
Brc1ccc(OCc2ccccc2)c(CNCc2ccncc2)c1	?	16µM*	?	?	?	?
CC(=O)c1sc(NC(=O)C=C(C)C)nc1C	11%	i	-1%	4%	-12%	i
COc1cc(OC)c(NC(=O)Cc2c(C(=O)O)c(C)cn2C)cc1Cl	nt	i	nt	nt	nt	i
CCOc1ccc2[nH]c3c(N4CCc5ccccc5C4)ncnc3c2c1	9.2µM*	12µM*	18µM*	?	10µM*	?
Cc1sc2nc(CN3CCCC3)nc(N3CCN(S(=O)(=O)c4ccccc4)CC3)c2c1C	5%	i	-16%	-3%	-26%	i
O=C(Nc1nc2ccccc2[nH]1)c1cc2ccccc2o1	?	i	?	-10%	7.3µM*	i
O=C(NCc1ccc(-c2nc3ccccc3s2)cc1)c1ccco1	5%	23µM*	9%	-66%	7%	i
CC(=O)Oc1ccc(Cn2c(C)c(C(=O)NCc3cccc(C(F)(F)F)c3)sc2=O)cc1	nt	15µM*	?	nt	?	23µM*
